Source: PubChem BioAssay (NCI)
The panel holds about 83,000 compounds, 20% with a hit somewhere; the sample as a whole holds those more often.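 Growth was measured after 48 h exposure to one concentration of compound in 96-well plates. Values under 10 count as active.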 Calls of active or inactive are those of the source.

Experiments:
Assay in all cases: NCI-60 one-dose screen, 48 h (100 = growth as untreated, 0 = no growth, -100 = all killed)
Conditions in all cases: 10 µM unless noted
SR leukemia = tested on: SR leukemia
RPMI-8226 leukemia = tested on: RPMI-8226 leukemia
OVCAR-8 ovarian = tested on: OVCAR-8 ovarian
OVCAR-5 ovarian = tested on: OVCAR-5 ovarian
OVCAR-4 ovarian = tested on: OVCAR-4 ovarian
SK-OV-3 ovarian = tested on: SK-OV-3 ovarian
IGROV1 ovarian = tested on: IGROV1 ovarian
OVCAR-3 ovarian = tested on: OVCAR-3 ovarian
HS 578T breast = tested on: HS 578T breast
NCI/ADR-RES ovarian = tested on: NCI/ADR-RES ovarian
BT-549 breast = tested on: BT-549 breast
MDA-MB-435 melanoma = tested on: MDA-MB-435 melanoma
SW-620 colon = tested on: SW-620 colon
MCF7 breast = tested on: MCF7 breast
HCT-116 colon = tested on: HCT-116 colon
HCC-2998 colon = tested on: HCC-2998 colon
KM12 colon = tested on: KM12 colon
T-47D breast = tested on: T-47D breast

Measured: growth

O=C(Nc1cccc(Cl)c1)Oc1c(Br)c(Br)c(Br)c(Br)c1Br
inactive: SR leukemia 107% | RPMI-8226 leukemia 73.2% | OVCAR-8 ovarian 88.9% | OVCAR-5 ovarian 102% | OVCAR-4 ovarian 95.4% | SK-OV-3 ovarian 62.6% | IGROV1 ovarian 107% | OVCAR-3 ovarian 88.5% | HS 578T breast 84.3% | NCI/ADR-RES ovarian 96.4% | BT-549 breast 79.5% | MDA-MB-435 melanoma 99.8% | SW-620 colon 102% | MCF7 breast 93.9% | HCT-116 colon 80.3% | HCC-2998 colon 94.7% | KM12 colon 106%

Cc1c([N+](=O)[O-])cc(C(C)(C)C)cc1[N+](=O)[O-]
inactive: SR leukemia 106% | RPMI-8226 leukemia 112% | OVCAR-8 ovarian 98.6% | OVCAR-5 ovarian 91.1% | OVCAR-4 ovarian 115% | SK-OV-3 ovarian 92.3% | IGROV1 ovarian 112% | OVCAR-3 ovarian 101% | HS 578T breast 99.5% | NCI/ADR-RES ovarian 103% | BT-549 breast 102% | MDA-MB-435 melanoma 107% | SW-620 colon 98.9% | MCF7 breast 92.8% | HCT-116 colon 87.3% | HCC-2998 colon 95.2% | KM12 colon 102%

COc1cc(NCC(O)CN(CC(C)C)CC(C)C)c2nc(C)ccc2c1 (stereo not given)
active: MCF7 breast -11.4%
inactive: SR leukemia 102% | RPMI-8226 leukemia 99.4% | OVCAR-8 ovarian 87.2% | OVCAR-5 ovarian 122% | OVCAR-4 ovarian 40.2% | SK-OV-3 ovarian 75.2% | IGROV1 ovarian 86.9% | OVCAR-3 ovarian 53.2% | HS 578T breast 85.1% | NCI/ADR-RES ovarian 92% | BT-549 breast 90.9% | MDA-MB-435 melanoma 105% | SW-620 colon 92.7% | HCT-116 colon 97.3% | HCC-2998 colon 89.9% | KM12 colon 75.5%

O=C(O)CCCCCCCCCCCCCCC(=O)O
inactive: SR leukemia 101% | RPMI-8226 leukemia 93.8% | OVCAR-8 ovarian 97.2% | OVCAR-5 ovarian 109% | OVCAR-4 ovarian 120% | SK-OV-3 ovarian 102% | IGROV1 ovarian 100% | OVCAR-3 ovarian 101% | NCI/ADR-RES ovarian 103% | T-47D breast 110% | BT-549 breast 105% | MDA-MB-435 melanoma 109% | SW-620 colon 109% | MCF7 breast 97% | HCT-116 colon 107% | HCC-2998 colon 101% | KM12 colon 102%

COc1ccccc1-c1c(-c2ccc(Cl)cc2)c2cc3c(cc2[nH]c1=O)OCCO3
inactive: SR leukemia 45.8% | OVCAR-8 ovarian 68.5% | OVCAR-5 ovarian 91.1% | OVCAR-4 ovarian 68.5% | SK-OV-3 ovarian 101% | IGROV1 ovarian 77% | OVCAR-3 ovarian 64.5% | NCI/ADR-RES ovarian 72.3% | T-47D breast 66% | BT-549 breast 67.7% | MDA-MB-435 melanoma 65.2% | SW-620 colon 93.7% | MCF7 breast 42% | HCT-116 colon 47.7% | HCC-2998 colon 83.7% | KM12 colon 63.8%
active: RPMI-8226 leukemia -57.2%

O=C1CCCN1c1cccc2cccnc12
inactive: SR leukemia 101% | RPMI-8226 leukemia 102% | OVCAR-8 ovarian 103% | OVCAR-5 ovarian 109% | SK-OV-3 ovarian 114% | IGROV1 ovarian 107% | OVCAR-3 ovarian 110% | HS 578T breast 97.3% | NCI/ADR-RES ovarian 99.3% | T-47D breast 97.5% | BT-549 breast 109% | MDA-MB-435 melanoma 100% | SW-620 colon 101% | MCF7 breast 93.3% | HCT-116 colon 102% | HCC-2998 colon 86.7% | KM12 colon 102%

CC(=O)O[C@]1(C(C)=O)CC[C@H]2[C@@H]3C=C(Cl)C4=CC(=O)CC[C@]4(C)[C@H]3CC[C@@]21C
inactive: SR leukemia 92.1% | RPMI-8226 leukemia 92.7% | OVCAR-8 ovarian 101% | OVCAR-5 ovarian 101% | OVCAR-4 ovarian 100% | SK-OV-3 ovarian 107% | OVCAR-3 ovarian 121% | NCI/ADR-RES ovarian 99.6% | BT-549 breast 94.5% | MDA-MB-435 melanoma 113% | SW-620 colon 115% | MCF7 breast 112% | HCT-116 colon 96.7% | HCC-2998 colon 103% | KM12 colon 109%

COc1ccc2c(/C=C3/C(=O)NC(=S)NC3C)cc(=O)oc2c1 (stereo not given)
inactive: SR leukemia 96.6% | RPMI-8226 leukemia 117% | OVCAR-8 ovarian 91.6% | OVCAR-5 ovarian 94.1% | OVCAR-4 ovarian 100% | SK-OV-3 ovarian 100% | IGROV1 ovarian 96.2% | OVCAR-3 ovarian 101% | HS 578T breast 100% | NCI/ADR-RES ovarian 99% | BT-549 breast 103% | MDA-MB-435 melanoma 102% | SW-620 colon 103% | MCF7 breast 90.1% | HCT-116 colon 95.6% | HCC-2998 colon 96% | KM12 colon 99.7%

CCCCc1ccc(Nc2nnc(SCC(=O)NC(=O)NCC)s2)cc1
inactive: RPMI-8226 leukemia 85% | OVCAR-8 ovarian 74.1% | OVCAR-5 ovarian 96.8% | OVCAR-4 ovarian 104% | SK-OV-3 ovarian 195% | OVCAR-3 ovarian 104% | HS 578T breast 60.6% | NCI/ADR-RES ovarian 103% | T-47D breast 128% | MDA-MB-435 melanoma 104% | SW-620 colon 102% | MCF7 breast 101% | HCT-116 colon 93.6% | HCC-2998 colon 105% | KM12 colon 102%
active: SR leukemia 9.38%
